Among all 150,000 compounds or so, about 540 (0.36%) showed an effect of 50% or more. Many of the other results were omitted from the sample, so strong results are more common in it than they were.

This test has as its system Plasmodium falciparum. As to the kind of experiment: Primary screen in NF54 nanoGlo assay, in single point, at 2uM, 72h; a lower Z score goes with more inhibition. The format is functional, Erythrocyte. The settings on record: timepoint 72 hour.
As a reminder, the % Inhibition is the drop in the measured response relative to a control, in per cent. In the case of `CCC[C@H]1CN(C(=O)c2cccc3cn[nH]c23)CCN1CCOC`, the “% Inhibition” value is reported as 4% and the Z score was -0.6.

Regarding `Cc1nc(O)cc(CN2CCCCC2)n1`, the “% Inhibition” value is -11% and the Z score is 1.95.

Turning to `CN(C)Cc1ccc(O)c(CCc2ccccc2)n1`, the “% Inhibition” value was found to be 64% and the Z score is -4.36.

On to `Cc1ccccc1N1C(=O)CN(C(=O)C2COc3ccccc3O2)CC1C` (stereo not drawn), for which the “% Inhibition” value is recorded as -1% and the Z score is 0.18.

Take `COc1ccc(Cl)cc1N(Cc1ccccc1)Cc1ccccc1`: the “% Inhibition” value came out at -2% and the Z score was 0.32.

Consider `Cc1ccnc([C@@H](NC(=O)c2c[nH]c3cc(C)nn3c2=O)C2CC2)c1`, for which the “% Inhibition” value was -2% and the Z score was determined as 0.39.

Take `COc1ccc(CC(=O)Nc2cc(C3CC3)nn2-c2nc(C)cc(=O)[nH]2)cc1`: the “% Inhibition” value is 0% and the Z score is reported as -0.01.

Turning to `COc1c(C)cc(C(=O)[C@H]2CCCN(c3cc(N)ncn3)C2)cc1C`, the “% Inhibition” value was determined as 78% and the Z score is reported as -15.48.

With `Cc1ccccc1C(=O)N(Cc1ccc(F)cc1)c1cccc(CC(=O)NCCN2CCCC2)c1`, the “% Inhibition” value is on record as 6% and the Z score came to -0.6.

Turning to `COc1cccc(S(=O)(=O)N2CCC(OCCOCc3ccccc3)CC2)c1`, the “% Inhibition” value came to 40% and the Z score is recorded as -0.89.

On to `C=CCN(C)C(=O)NCc1ccc(Br)c(F)c1`, for which the “% Inhibition” value is 2% and the Z score amounted to -0.18.

Regarding `Cc1cc(C(=O)NCCOc2ccccc2)c(C)s1`, the “% Inhibition” value was -17% and the Z score was 2.3.

For the molecule `Cc1cnn(C2CN(CC(=O)N3CC(=O)Nc4ccccc43)C2)c1`, the “% Inhibition” value was -10% and the Z score came out at 1.59.

Turning to `CC(C)(C)[C@H]1CCc2c(sc(NC(=O)C3(F)C(F)(F)C(F)(F)C(F)(F)C(F)(F)C3(F)F)c2C#N)C1`, the “% Inhibition” value came out at 77% and the Z score is -6.03.

In the case of `CC(=O)N[C@H]1CCN(S(=O)(=O)c2sccc2Cl)C1`, the “% Inhibition” value was 0% and the Z score came to -0.08.

In the case of `NC(=O)[C@@H]1CCCN1S(=O)(=O)c1ccc2c(c1)CCC(=O)N2`, the “% Inhibition” value is -13% and the Z score turned out to be 1.82.

`Cc1cc(NC(=O)COc2ccccc2)nn1-c1ccc(Cl)cc1`: the “% Inhibition” value is recorded as -3% and the Z score came out at 0.32.

Regarding `CN(C)c1ccc(C(=O)Nc2ccccc2-c2cn3c(n2)CCCC3)nn1`, the “% Inhibition” value was -10% and the Z score is on record as 1.93.

For the molecule `CCc1cccc2c(C3=CCN(c4ccc5nnc(C(F)(F)F)n5n4)CC3)c[nH]c12`, the “% Inhibition” value is listed as 11% and the Z score is given as -2.04.

As to `O=C(Cn1nnc2ccccc21)N(Cc1ccccc1)C1(C(=O)Nc2ccc3c(c2)OCO3)CCCCC1`, the “% Inhibition” value turned out to be 50% and the Z score is listed as -5.71.

`Cc1ncsc1CCN(C)CCn1cc[nH]c1=O`: the “% Inhibition” value was found to be -15% and the Z score is 3.22.

For `COc1ccc(CCc2nc(NC(=O)c3nc(C)sc3C)n[nH]2)cc1OC`, the “% Inhibition” value is on record as 71% and the Z score was -9.67.

For `Cn1nc(-c2nc(-c3cccc(F)c3)no2)c2c1CCN(C(=O)c1cccc(F)c1)C2`, the “% Inhibition” value worked out at -7% and the Z score is on record as 0.84.

Turning to `Cc1ccc2c(c1)CCCN2C(=O)c1ccoc1`, the “% Inhibition” value is recorded as 4% and the Z score was -0.72.

In the case of `S=c1cc(-c2ccccc2)n(Cc2ccco2)c2c1CCCC2`, the “% Inhibition” value worked out at 54% and the Z score is recorded as -6.88.

Take `CCOCCCNC(=O)C1CCN(C(=O)c2cc3oc(C)cc3n2Cc2c(F)cccc2Cl)CC1`: the “% Inhibition” value is recorded as -1% and the Z score was found to be 0.06.

As to `Cc1cc(OC[C@@H](O)CNC(C)C)cc(C)c1Cl`, the “% Inhibition” value came out at -7% and the Z score is listed as 1.4.

`Cc1cccc(CN2CCN(C(=O)c3cc(C)nc(N)n3)[C@@H](C)C2=O)c1`: the “% Inhibition” value is -2% and the Z score worked out at 0.2.

For the molecule `Cc1cc(C)n2c(C(=O)NCCNS(=O)(=O)c3ccc(Cl)cc3)nnc2n1`, the “% Inhibition” value was -9% and the Z score amounted to 1.16.

As to `O=C(NC[C@H]1OC[C@@H](NCc2cccnc2)[C@@H]1O)c1ccc(F)cc1`, the “% Inhibition” value is listed as -7% and the Z score worked out at 0.99.

For the molecule `Cn1cccc1CN(C(=O)c1cc2ccccc2[nH]1)C1CC1`, the “% Inhibition” value is -5% and the Z score is on record as 1.

As for `Nc1nn2cc(-c3cc4ccccc4o3)nc2c2ccccc12`, the “% Inhibition” value is on record as -6% and the Z score is reported as 1.22.

`COc1ccc(-c2cc3nc(C)cc(N4CCN(C/C=C/c5ccccc5)CC4)n3n2)cc1OC`: the “% Inhibition” value is listed as 51% and the Z score is given as -9.31.

With `CCCN(CCC)C(=O)c1cc(F)ccc1OC`, the “% Inhibition” value is given as -10% and the Z score was determined as 1.09.

For `CCn1c(N2CCC[C@H](C(=O)NCc3cccc(Cl)c3)C2)cc(=O)n(C)c1=O`, the “% Inhibition” value turned out to be -20% and the Z score is 3.09.

Turning to `Cc1cccc(Cc2c(C)nn(-c3nc(C)cc(C)n3)c2O)c1`, the “% Inhibition” value is on record as 36% and the Z score is recorded as 2.2.

For the molecule `CCOc1ccc(S(=O)(=O)N[C@H]2CC[C@@H](CC(=O)O)C2)c(C)c1`, the “% Inhibition” value is -1% and the Z score came out at 0.16.

On to `Cc1n[nH]nc1-c1nc(-c2ccncc2)nn1[C@H]1CCS(=O)(=O)C1`, for which the “% Inhibition” value is on record as -6% and the Z score stood at 0.87.

With `Cc1noc2ncnc(N3CCC4(CC3)CC(=O)N(Cc3ccccc3)C4)c12`, the “% Inhibition” value is reported as -6% and the Z score was 0.71.

Take `c1cc(-c2nc3cc4ccccc4cc3[nH]2)nc(-c2nc3cc4ccccc4cc3[nH]2)c1`: the “% Inhibition” value is listed as 100% and the Z score is -18.05.

As to `Cc1ccc(-n2cnc3c2CCN(C(=O)C(=O)Nc2c4c(nn2C)CCCC4)C3)cc1`, the “% Inhibition” value came to -13% and the Z score was 1.99.

Source of the values: ChEMBL document CHEMBL4888484, “Replenishing the malaria drug discovery pipeline: Screening and hit evaluation of the MMV Hit Generation Library 1 (HGL1) against asexual blood stage Plasmodium falciparum ,using a nano luciferase reporter read-out” (2022).
